BAZ2B inh: BAZ2B (human) inhibition; Q9UIF8; AlphaScreen BAZ2B-H3K14Ac peptide displacement; Potency, µM (series often up to 114 µM), for the others: top-dose activity change, negative = inhibition, usual class: inhibitors; 4.4% of 360,000 active; also: % is scaled to controls: 0 for no effect and ±100 for the full control effect; nearly all actives have a fitted effect of over 60% in size
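Compounds, titrated to a top concentration of 110 uM, were incubated 30 min at room temperature with preformed BAZ2B/acetyl-K14 H3 peptide complex (50 nM each). Proximity signal was measured by AlphaScreen after 20 min with beads.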
PLK1 PBD block: inhibitors of human PLK1 polo-box domain binding; P53350; AID 720504; Plk1 PBD binding of FITC phosphopeptide, fluorescence polarization; 2.8% of 360,000 active; Potency, µM, for the others: max response, negative = inhibition, actives largely listed as inhibitors; also: series mostly up to about 57 µM; % is scaled to controls: 0 for no effect and ±100 for the full control effect; nearly all actives have a fitted effect of over 65% in size
Target sequence (P53350 whole entry, looked up, the tested form may be a part): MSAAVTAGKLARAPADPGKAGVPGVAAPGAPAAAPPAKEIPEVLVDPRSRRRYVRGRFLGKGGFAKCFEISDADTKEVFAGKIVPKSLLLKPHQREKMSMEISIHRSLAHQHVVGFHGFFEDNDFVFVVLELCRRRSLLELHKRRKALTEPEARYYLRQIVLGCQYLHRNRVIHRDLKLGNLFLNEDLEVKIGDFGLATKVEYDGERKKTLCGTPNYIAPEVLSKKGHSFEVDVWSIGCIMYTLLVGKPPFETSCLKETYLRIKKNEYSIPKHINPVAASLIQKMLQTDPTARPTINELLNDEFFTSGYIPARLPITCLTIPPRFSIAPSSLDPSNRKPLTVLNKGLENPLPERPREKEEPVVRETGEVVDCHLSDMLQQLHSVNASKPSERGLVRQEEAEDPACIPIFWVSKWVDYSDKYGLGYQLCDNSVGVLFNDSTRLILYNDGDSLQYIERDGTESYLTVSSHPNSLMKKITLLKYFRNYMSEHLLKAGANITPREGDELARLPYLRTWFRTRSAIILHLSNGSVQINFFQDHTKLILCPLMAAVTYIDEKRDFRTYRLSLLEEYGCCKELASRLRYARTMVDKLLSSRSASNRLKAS
Sfp inh: Sfp phosphopantetheinyl transferase inhibition | 3.5% of 310,000 active | AID 1490 | Biochemical Sfp PPTase activity, qHTS | Potency, µM, without a hit: largest response in the series, negative = inhibition, most hits filed as inhibitors;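 also: the enzyme is Sfp with the accession as filed and its product quenches rhodamine fluorescence; 0% = enzyme reaction without inhibitor and -100% = no enzyme wells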
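Buffer: 50 mM Hepes-Na pH 7.6, 10 mM MgCl2, 0.01% Nonidet P-40, 0.01% BSA. Enzyme 15 nM, pre-exposed to compound 15 min; substrates then added and fluorescence change tracked over 30 min.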
JMJD2A Tudor inh: inhibitors of human JMJD2A Tudor domain; Potency, µM (highest dose often 114 µM), for inactives: at the top dose activity change, negative = inhibition, usual class: inhibitors; AID 504339; AlphaScreen JMJD2A-Tudor / H3K4me3 peptide binding; O75164; 4.4% of 390,000 active; also: % is scaled to controls: 0 for no effect and ±100 for the full control effect; nearly all actives have a fitted effect of over 50% in size
G9a inh: blocks human histone lysine methyltransferase G9a | Q96KQ7 | G9a H3K9 monomethylation, AlphaScreen, 2 h | Potency, µM (series often up to 102 µM), inactives show at the top dose activity, negative = inhibition, hits mostly inhibitors | 8.8% of 350,000 active; also: % is scaled to controls: 0 for no effect and ±100 for the full control effect; nearly all actives have a fitted effect of over 75% in size
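Methyltransferase reactions run at room temperature for 2 h (20 nM enzyme, 500 nM biotin-H3K9 peptide, 20 uM SAM) after a 15 min compound preincubation; product detected by AlphaScreen beads and anti-H3K9me1 antibody.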
HP1b chromo inh: blocks HP1-beta chromodomain binding to methylated histone tails; P83916; AlphaScreen HP1-beta / biotin-H3K9me3 peptide binding; Potency, µM (top dose mostly 114 µM), for inactives: at the top dose activity change, negative = inhibition, actives largely listed as inhibitors; 0.56% of 390,000 active; AID 540317; also: nearly all actives have a fitted effect of over 70% in size
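AlphaScreen: HP1-beta (50 nM) preformed 30 min with biotin-H3(1-18)K9me3 peptide (50 nM) in PBS pH 7.4, 0.01% Tween-20. Compound added for 30 min at RT, then streptavidin donor/nickel chelate acceptor beads (10 ug/mL) for 30 min.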
* = called active by the depositor; [ ] = another dose, or the depositor's remark. The list is not random: actives were taken first. Their share in the collection is about 12%. Calls follow the shape of the dose curve; as a rule, active = well fitted curve in the direction sought with a large enough effect; inconclusive = small, poorly fitted or top-dose-only effect, or another doubt; inactive = no such curve, though single readings can be large; an effect the other way counts as inactive or inconclusive. Potency is read from the fitted curve at half-maximal effect.

Results for C=CCNC(=O)c1c[nH]c2ccc(S(=O)(=O)N(C)c3ccc(OCC)cc3)cc2c1=O ?
BAZ2B inh: 2%; PLK1 PBD block: -15%; Sfp inh: 17%; JMJD2A Tudor inh: -5%; G9a inh: 15%; HP1b chromo inh: 26%

How did Cc1cc2nc3c(=O)n(C4CCCCC4)c(=O)[nH]c3nc2cc1N do in these assays?
BAZ2B inh: -23%; PLK1 PBD block: 3µM*; Sfp inh: 2%; JMJD2A Tudor inh: 2%; G9a inh: 1.3µM*; HP1b chromo inh: 3%

What do the screens show for `COc1ccc(N2C(=O)c3ccc(C(=O)Nc4cc(OC)ccc4OC)cc3C2=O)cc1`?
BAZ2B inh: 1%; PLK1 PBD block: 0%; Sfp inh: -4%; JMJD2A Tudor inh: -9%; G9a inh: 51%; HP1b chromo inh: 40%

Results for Cc1ccc(C2/C(=C(\O)c3ccc4c(c3)OCCO4)C(=O)C(=O)N2CCCN(C)C)o1 (stereo not given) ?
BAZ2B inh: -33%; Sfp inh: -10%; G9a inh: 45µM*

How did COc1ccc2nc(N=Nc3ccc(O)c4ccccc34)sc2c1 do in these assays?
BAZ2B inh: 2.8µM*; PLK1 PBD block: 3%; Sfp inh: -4%; JMJD2A Tudor inh: inconclusive; G9a inh: 3.2µM*; HP1b chromo inh: inconclusive

What do the screens show for `CC[C@H](C)C1NC(=O)[C@H](CC(=O)O)NC(=O)c2cc([N+](=O)[O-])cc(I)c2NCCC(C(N)=O)NC1=O` (stereo not given in full)?
BAZ2B inh: -32%; PLK1 PBD block: -8%; Sfp inh: 21%; JMJD2A Tudor inh: -20%; G9a inh: inconclusive; HP1b chromo inh: 25%

What do the screens show for `COCCCNCc1cc(C)n(-c2cc(S(=O)(=O)N3CCOCC3)ccc2N2CCCC2)c1C`?
PLK1 PBD block: -14%; JMJD2A Tudor inh: 79µM*; HP1b chromo inh: inconclusive

How did COCCCOc1cc(NCc2ccccc2)c2ncn(C(C)C)c2c1 do in these assays?
PLK1 PBD block: -5%; JMJD2A Tudor inh: 56µM*; HP1b chromo inh: -34%

What do the screens show for `COc1ccc(/C(O)=C2\C(=O)C(=O)N(Cc3ccco3)C2c2cc(OC)ccc2OC)cc1` (stereo not given)?
BAZ2B inh: inconclusive; PLK1 PBD block: 0%; Sfp inh: inconclusive; JMJD2A Tudor inh: 89µM*; G9a inh: -81%[59 µM]; HP1b chromo inh: 3%

How did CCOc1cccc2sc(N(CCCN(C)C)C(=O)c3ccc(S(=O)(=O)N4CCc5ccccc5C4)cc3)nc12 do in these assays?
BAZ2B inh: -28%; PLK1 PBD block: -14%; Sfp inh: -29%; JMJD2A Tudor inh: -6%; HP1b chromo inh: 13%

How did CC[C@H](C)[C@H](NC(=O)[C@H](CC(=O)O)NC(=O)[C@H](CC(C)C)NC(=O)[C@H](Cc1cnc[nH]1)NC(=O)[C@H](C)NC(=O)[C@H](Cc1ccccc1)NC(=O)[C@H](Cc1ccc(O)cc1)NC(=O)[C@@H](NC(=O)[C@H](C)NC(=O)[C@H](CCC(=O)O)NC(=O)[C@H](CCC(=O)O)NC(=O)[C@H](CC(=O)O)NC(=O)CCC(=O)O)C(C)C)C(=O)N[C@H](C(=O)N[C@@H](Cc1c[nH]c2ccccc12)C(=O)O)[C@@H](C)CC do in these assays?
Sfp inh: 0%

Results for O=C(COC(=O)/C=C/c1ccco1)Nc1ccc(F)cc1Cl ?
BAZ2B inh: inconclusive; PLK1 PBD block: -6%; Sfp inh: -11%; JMJD2A Tudor inh: -16%; G9a inh: inconclusive; HP1b chromo inh: 5%

Results for O=C1Nc2ccccc2/C1=N\N=C\C1=C(N2CCOCC2)C(=C\c2ccccc2)/CC1 ?
BAZ2B inh: 7.1µM*; Sfp inh: 32µM*; G9a inh: inconclusive

What do the screens show for `CC(=O)Nc1ccc(NC(=O)COC(=O)c2ccc(S(=O)(=O)NCc3ccco3)cc2)cc1`?
PLK1 PBD block: 4%; JMJD2A Tudor inh: -3%; HP1b chromo inh: 17%[57 µM]

What do the screens show for `CCn1c(=O)c([N+](=O)[O-])c(NCCN(C)C)c2ccccc21`?
BAZ2B inh: -29%; PLK1 PBD block: -2%; Sfp inh: 3.5µM*; JMJD2A Tudor inh: -11%; G9a inh: 56µM*; HP1b chromo inh: 29%

How did Cc1ccccc1C1CC(=O)Oc2cc(C)c(Br)c(C)c21 (stereo not given) do in these assays?
Sfp inh: -26%; G9a inh: 30%

Results for COc1ccccc1C(=O)CC(=O)c1ccccc1 ?
BAZ2B inh: 22%; PLK1 PBD block: -5%; Sfp inh: -6%; JMJD2A Tudor inh: 59%; HP1b chromo inh: 110%

Assay outcomes (PubChem BioAssay)
